High-throughput results deposited in PubChem BioAssay by Broad Institute.
PRC2 inh: blocks human EZH2/PRC2 H3K27 methylation; Q15910; DELFIA TRF, 1 h; 57,000 tested, 0.35% active; inhibition, % at 12.5 µM;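 active = mean inhibition of replicates at least 50% and every single replicate also reaching 50%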;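 also: dimethyl H3K27 on biotinylated H3 21-44 peptide detected by antibody; plate controls were median neutral control wells for no effect and median positive control wells for full effect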
Target sequence (Q15910 whole entry, looked up): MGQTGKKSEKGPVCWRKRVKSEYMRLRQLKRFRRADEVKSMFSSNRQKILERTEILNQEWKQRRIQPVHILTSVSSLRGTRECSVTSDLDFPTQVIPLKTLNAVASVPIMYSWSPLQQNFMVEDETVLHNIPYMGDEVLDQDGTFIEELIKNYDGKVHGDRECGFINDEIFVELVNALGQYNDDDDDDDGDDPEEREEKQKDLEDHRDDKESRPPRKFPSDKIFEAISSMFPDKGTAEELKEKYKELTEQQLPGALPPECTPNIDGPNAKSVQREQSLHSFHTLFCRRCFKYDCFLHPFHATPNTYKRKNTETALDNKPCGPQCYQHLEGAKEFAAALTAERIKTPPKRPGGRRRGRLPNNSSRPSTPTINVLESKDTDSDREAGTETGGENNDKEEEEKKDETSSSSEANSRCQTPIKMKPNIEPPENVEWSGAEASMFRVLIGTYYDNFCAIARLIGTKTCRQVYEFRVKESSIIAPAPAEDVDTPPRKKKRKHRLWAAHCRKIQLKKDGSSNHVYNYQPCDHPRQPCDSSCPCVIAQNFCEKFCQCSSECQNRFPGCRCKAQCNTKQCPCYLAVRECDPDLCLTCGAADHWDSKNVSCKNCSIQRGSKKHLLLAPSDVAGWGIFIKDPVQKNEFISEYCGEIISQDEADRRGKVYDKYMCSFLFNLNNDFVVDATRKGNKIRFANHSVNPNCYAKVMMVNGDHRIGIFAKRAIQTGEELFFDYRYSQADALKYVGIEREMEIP
The depositor's hits bear a star. Only a selection was taken, and hits are over-represented in it overall.

SMILES | PRC2 inh
CS(=O)(=O)N(CC(=O)Nc1ccc(Cl)c(Cl)c1)c1cc(Cl)cc(Cl)c1 | 5.4
O=C(NCSCc1cccc(C(F)(F)F)c1)Nc1ccc(F)c(Cl)c1 | 56.2*
C[C@@H]1O[C@@H](O[C@@H]2[C@@H](O)[C@H](Oc3cc(O)c4c(c3)OC(c3ccc(O)cc3)CC4=O)O[C@H](COC3OCC(O)C(O)C3O)[C@H]2O)[C@H](O)[C@H](O)[C@H]1O (stereo partly specified) | -14.3
Cc1ccc(-c2ccc3c(c2)O[C@H](CN(C)Cc2ccc(C(=O)O)cc2)[C@H](C)CN([C@H](C)CO)S3(=O)=O)cc1 | 28.5
O=c1cc(-c2ccc(O)cc2)oc2c(C3OC(CO)C(O)C(O)C3O)c(O)c(C3OCC(O)C(O)C3O)c(O)c12 (stereo unspecified) | 99.4*
CCS(=O)(=O)Nc1ccc2c(c1)C(=O)N(C)C[C@H](OC)[C@H](C)CN(C(=O)C1CC1)[C@H](C)CO2 | -0.8
CCCC(=O)Nc1ccc2c(c1)C(=O)N(C)C[C@H](OC)[C@H](C)CN(CCC(F)(F)F)[C@@H](C)CO2 | -1.3
C[C@@H]1CN([C@H](C)CO)C(=O)c2cccc(NS(=O)(=O)c3cccs3)c2O[C@H]1CN(C)Cc1ccc(Cl)c(Cl)c1 | -19.5
C[C@@H]1CN([C@H](C)CO)C(=O)c2cc(NC(=O)Cn3cnnn3)ccc2O[C@@H]1CN(C)Cc1ccc(Cl)c(Cl)c1 | -1.7
COc1ccc([Si](C)(C)[C@H]2[C@H](CCn3cc([C@H](O)c4ccccc4)nn3)O[C@@]3(C(=O)N(C)c4c(Br)cc(C)cc43)[C@@H]2C)cc1 | 16.9
Cc1cc(C)nc(NS(=O)(=O)c2ccc(N)cc2)n1 | 8.2
C[C@H](CO)N1C[C@H](C)[C@H](CN(C)C(=O)Cc2ccccc2)Oc2cc(C#CC3(O)CCCC3)ccc2S1(=O)=O | -1.1
O=C(N[C@@H]1CC[C@H](CCNC(=O)C2CCC2)O[C@@H]1CO)c1ccccn1 | 2.9
CO[C@@H]1CN(C)C(=O)c2cc(NS(=O)(=O)CC(F)(F)F)ccc2OC[C@@H](C)N(Cc2cccnc2)C[C@@H]1C | 5.1
O=C(Nc1ccc(F)cc1)N[C@H]1CC[C@H](CC(=O)N2CCOCC2)O[C@H]1CO | -1.5
CS(=O)(=O)N(CC(=O)Nc1cccc(Cl)c1)c1ccc(Br)cc1 | 3.1
CSc1cccc(NC(=O)CSc2nnc(-c3cccc(C)c3)o2)c1 | 20.2
COc1ccc(-c2coc3cc(O[C@@H]4O[C@H](CO)[C@@H](O)[C@H](O)[C@H]4O)cc(O)c3c2=O)cc1 | -17.9
